Screening results from PubChem.
These entries were drawn from the full list.
aSyn 5UTR act: Activators working through SNCA 5'UTR binding (MLPCN) | 300,000 compounds, 7.1% hits | activity score, % (tested at 7.5 µM), hits read low | alpha-synuclein 5'UTR reporter, activators screen; in the data active = activity score below about -60%
Numbers without * were called inactive.

SMILES | aSyn 5UTR act
C[C@@H]1O[C@@H](O[C@H]2C[C@@H](O)[C@]3(CO)[C@H]4[C@H](O)C[C@]5(C)[C@@H](C6=CC(=O)OC6)CC[C@]5(O)[C@@H]4CC[C@]3(O)C2)[C@H](O)[C@H](O)[C@H]1O | 114
C[C@H]1CCC[C@@H](O)CCC/C=C/c2cc(O)cc(O)c2C(=O)O1 | -170*
CC(C)c1ccc(N2C(=O)NC(=O)/C(=C/C=C/c3ccco3)C2=O)cc1 | -130*
CC(Cc1ccccc1)NC(=O)c1ccc(N)cc1 (stereo not drawn) | -110*
CC(C)c1ccc(N2C(=O)NC(=O)/C(=C\C=C\c3ccco3)C2=O)cc1 | -70*
CCC(=Nc1cc(OC)ccc1OC)c1c(O)[nH]c(=O)[nH]c1=O | 71
Cc1ccc(N2C(=O)NC(=O)C3(Cc4ccccc4N4CCN(c5ccccc5)CC43)C2=O)cc1 (stereo not drawn) | -71*
CCC(=O)N1CC(=O)Nc2ccc(Br)cc2C1c1ccccc1 (stereo not drawn) | -71*
COc1cccc(OCc2cc(C(=O)N3C[C@H]4C[C@@H](C3)c3cccc(=O)n3C4)no2)c1 | -174*
CC(Cc1ccccc1)NC(=O)NC(C)Cc1ccccc1 (stereo not drawn) | -134*
CC(=O)Nc1ccccc1C(=O)OCc1cccc(F)c1 | -85*
Cn1ccc(NC(=O)CCl)n1 | -70*
COc1cc(/C=C(/C)[N+](=O)[O-])ccc1OCc1ccccc1Cl | -134*
COc1ccc(C(=O)N/N=C/C23CC[C@@H](O)CC2(O)CC[C@@H]2[C@@H]3CCC3(C)C(C4=CC(=O)OC4)CCC23O)cc1 (stereo partly drawn) | 89
CC1Oc2cc3c(-c4c(O)cc(O)c5c(O)c6c(cc45)OC(C)C(C)C6=O)c(O)cc(O)c3c(O)c2C(=O)C1C (stereo not drawn) | 87
Cc1cc(C(=O)Nc2ccc3c(c2)OCCO3)nn1C(C)(C)C | -136*
COc1cccc(C2=NOC(C(=O)N3CCC4(CC3)OCCO4)C2)c1 (stereo not drawn) | -105*
COc1cc2c(cc1OC)-c1c(OC)c(OC)c(OC)c3ccnc(c13)C2=O | 104
O=C(C1CC(c2ccccc2O)=NO1)N1CCC2(CC1)OCCO2 (stereo not drawn) | -68*
Cc1cc(NC(=O)CCl)no1 | -99*
C/C=C(\C)C(=O)N[C@@H](c1ccccc1)[C@@H](O)C(=O)O[C@H]1C[C@@]2(O)[C@@H](OC(=O)c3ccccc3)C3[C@](C)(C(=O)[C@H](O)C(=C1C)C2(C)C)[C@@H](O)C[C@H]1OC[C@@]31OC(C)=O (stereo partly drawn) | 98
CCOc1ccc(-c2c(C)n(-c3ccc(OCC)cc3)c3[n+]2CCCCC3)cc1 | 62
O=C1NC(=O)C(C(CC(=O)c2ccccc2)c2ccccc2)C(=O)N1 (stereo not drawn) | -65*
C=C1C[C@@H]2[C@H](CC[C@]3(C)C(=O)CC[C@@H]23)[C@@]2(C)C=CC(=O)C=C12 | -141*
Cc1ccc(N2C(=O)NC(=O)/C(=C/C=C/c3ccco3)C2=O)cc1 | -76*
SMILES | aSyn 5UTR act
CC1(C)CN=C(Nc2nc3ccccc3s2)S1 | -118*
C[C@@H]1O[C@@H](O[C@H]2C[C@@H](O)[C@]3(CO)[C@H]4[C@H](O)C[C@]5(C)[C@@H](C6COC(=O)C6)CC[C@]5(O)[C@@H]4CC[C@]3(O)C2)[C@H](O)[C@H](O)[C@H]1O (stereo partly drawn) | 115
Cc1nc2ccccc2c(=O)n1-c1ccc(Br)cn1 | -176*
Cc1cc(NC(=O)CCl)nn1C | -94*
CC(=O)OC(C)(C)/C=C/C(=O)C(C)(O)C1[C@H](O)C[C@@]2(C)C3CC=C4C(CC[C@@H](O)C4(C)C)[C@]3(CO)C(=O)C[C@]12C (stereo partly drawn) | 86
C[C@@H]1C[C@H]2OC(=O)C3(CO3)[C@H]2[C@H](O)[C@]2(C)C(=O)C3OC3[C@@H]12 (stereo partly drawn) | -63*
CC[n+]1c(/C=C/C=C/c2ccc(N(C)C)cc2)sc2ccccc21 | 60
CCCCCn1c(=O)c(C(=O)Nc2cnccn2)c(O)c2ccccc21 | 98
O=C(Nc1ccc(OC(=O)N2CCCCC2)cc1)N1CCOCC1 | 89
Nc1c(C(=O)NCc2ccco2)c2nc3ccccc3nc2n1CCN1CCCCC1 | -103*
O=C1NC(=O)N(Cc2ccc(F)cc2)C(=O)/C1=C\C=C\c1ccco1 | -270*
O=C1C(=O)c2ccccc2-c2ccccc21 | 119
N=C1c2ccccc2CN1CC(=O)c1ccccc1 | -186*
CN(C)C(=O)Oc1ccc(C(=O)c2ccccc2)cc1 | -68*
Cc1cccc(N2C(=O)NC(=O)/C(=C\C=C\c3ccco3)C2=O)c1 | -131*
CC12CC[C@H]3[C@@H](CCC4(O)C[C@H](O)CCC34/C=N/NC(=O)c3ccccc3O)C1(O)CCC2C1=CC(=O)OC1 (stereo partly drawn) | 77
CCCCCn1c(=O)c(C(=O)Nc2ccccc2S(N)(=O)=O)c(O)c2ccccc21 | 69
CCN(CC)C(=O)c1ccc(NC(=O)c2cccc(F)c2)cc1 | -80*
CN(C)C(=O)Oc1ccc2c(c1)O/C(=C\c1ccc(Cl)cc1)C2=O | -87*
O=C(CSc1ccccc1)N1CCC2(CC1)OCCO2 | -92*
CN(C)c1ccc(/C=C2/C(=N\O)C3CCN2CC3)cc1 | -133*
O=C(c1ccccc1)C(CN1CCCC1)c1ccccc1 (stereo not drawn) | -77*
O=C1NC(=O)N(c2ccccc2)C(=O)/C1=C/C=C/c1ccco1 | -136*
CN1C(=O)C(=Cc2ccc(OCC(=O)Nc3ccccc3)cc2)C(=O)N(C)C1=O | -78*
Cn1ncnc2c(=O)n(C)c(=O)nc1-2 | 98
SMILES | aSyn 5UTR act
CCN(CC)c1ccc(/C=C2\C(=O)NC(=S)N(C)C2=O)o1 | -115*
Cc1ccc2cc3cc(C(=O)N4CCC5(CC4)OCCO5)oc3nc2c1 | -69*
CCc1ccc(NC(=O)CCNC(=O)N2C[C@H]3C[C@@H](C2)c2cccc(=O)n2C3)cc1 | -70*
C/C1=C\[C@@H](C)C/C=C/[C@H]2[C@@H]3O[C@]3(C)[C@@H](C)[C@H]3[C@H](Cc4c[nH]c5ccccc45)NC(=O)[C@]32C(=O)/C=C/C(=O)[C@@H]1O | 81
CCC(C)C(=O)N[C@@H](c1ccccc1)[C@@H](O)C(=O)O[C@H]1C[C@@]2(O)[C@@H](OC(=O)c3ccccc3)C3[C@](C)(C(=O)[C@H](OC(C)=O)C(=C1C)C2(C)C)[C@@H](O)C[C@H]1OC[C@@]31OC(C)=O (stereo partly drawn) | 103
CC/C=C/CC(=O)N[C@@H](c1ccccc1)[C@@H](O)C(=O)O[C@H]1C[C@@]2(O)[C@@H](OC(=O)c3ccccc3)C3[C@](C)(C(=O)[C@H](OC(C)=O)C(=C1C)C2(C)C)[C@@H](O)C[C@H]1OC[C@@]31OC(C)=O (stereo partly drawn) | 77
Nc1ccccc1C(=O)OCc1ccc([N+](=O)[O-])cc1 | -83*
COC(=O)C1=C(c2cc3ccccc3o2)C[C@@H]2CC[C@H]1N2C(=O)N1CCCCC1 | 66
O=C1NC(=O)N(Cc2ccccc2)C(=O)/C1=C/C=C/c1ccco1 | -296*
O=C(C1CC(c2ccc(F)cc2)=NO1)N1CCC2(CC1)OCCO2 (stereo not drawn) | -127*
O=C1NC(=O)N(c2ccccc2)C(=O)/C1=C\C=C\c1ccccc1 | -119*
O=Cc1cn(Cc2ccc(F)cc2)c2ccccc12 | 71
COc1ccc(C[C@H]2NC[C@H](O)[C@H]2OC(C)=O)cc1 | 112
CC(Cc1ccccc1)/[N+]([O-])=C\c1ccc(C(F)(F)F)cc1 (stereo not drawn) | -119*
COc1ccc(C2NCc3ccc4c(c3-n3cccc32)OCO4)cc1O (stereo not drawn) | 61
Cn1c(NN=O)nc2ccccc21 | 69
Cc1cccc(-n2c(O)c(/C=C3/C(c4ccccc4)=Nc4ccccc43)c(=O)[nH]c2=O)c1 | -174*
O=c1c2ccccc2nc(Cc2ccccc2)n1-c1ccccc1 | -84*
C/C(=N\N1CCCCC1)c1c(O)[nH]c(=O)[nH]c1=O | 58
COC(=O)C[C@]1(C(=O)OC)CN(C#N)N(c2ccc(Cl)cc2)C12c1ccccc1-c1ccccc12 | 96
